Source: PubChem BioAssay (NCI)
The panel holds about 83,000 compounds, 20% with a hit somewhere; the sample as a whole holds those more often.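 Testing used 96-well plates and a 48-hour single-concentration exposure. Example: -40 means 40% of the starting cells died.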 Activity calls are given as the source filed them. The calls were made as follows: active = growth percent below 10; inactive = the rest.

tested on: HL-60(TB) leukemia; experiment: NCI-60 one-dose screen, 48 h (100 = growth as untreated, 0 = no growth, -100 = all killed); settings: 10 µM unless noted

SMILES | growth
COc1ccc(/C=C2\CN(C(=O)C(Cl)Cl)C/C(=C\c3ccc(OC)cc3)C2=O)cc1 | -11.9% (active)
O=C(CC(C(=O)c1ccccc1)N1CCOCC1)c1ccccc1 (stereo unspecified) | 55.4% (inactive)
O=C(c1ccccc1)c1c(/C=C/c2ccccc2)nc2ccccc2c1/C=C/c1ccc(Br)cc1 | 112% (inactive)
CC(=O)Nc1ccc([I+]c2ccc([N+](=O)[O-])cc2)cc1 | 109% (inactive)
COc1ccc(-c2nc3sccn3c2-c2ccnc(NCCCNS(=O)(=O)c3ccc(C)cc3)n2)cc1 | 0.661% (active)
O=C1c2cc3c(cc2-c2c1c1ccc(Cl)cc1c(=O)n2CCCn1ccnc1)OCO3 | -29.1% (active)
COC(=O)C(Cc1ccccc1)NC(=O)NC(=O)NC(=O)CI (stereo unspecified) | -51.3% (active)
C[C@@H](Oc1ccc(C(=O)NS(=O)(=O)C(C)(C)C)cc1C(F)(F)F)c1ccc(Oc2ccccc2)cn1 | 15.8% (inactive)
COc1cc(NC(=O)c2cc3ccccc3nc2Nc2ccc(F)cc2)cc(OC)c1OC | 47.2% (inactive)
CN1CCN(CCOc2ccc(-c3cnc4c(-c5ccc(F)cc5)cnn4c3)cc2)CC1 | 2.46% (active)
O=C(Nc1ccc2ncnc(Nc3ccc(Oc4cccc(F)c4)c(Cl)c3)c2c1)c1ccc(CNCCO)cc1 | 22.3% (inactive)
COc1cccc(/C=C2\COc3ccc(O)c(O)c3C2=O)c1OC | -24.4% (active)
Cc1cc[c-]cc1.Fc1c[c-]c(-c2ccccn2)c(F)c1.[Pt+2].c1ccc(P(C[PH+](c2ccccc2)c2ccccc2)c2ccccc2)cc1 | -25.7% (active)
C=C(CNCCc1ccc(O)cc1)[C@@H]1CC[C@]2(COC3CCCCO3)CC[C@]3(C)[C@H](CC[C@@H]4[C@@]5(C)CCC(N)C(C)(C)[C@@H]5CC[C@]43C)[C@@H]12 (stereo partly specified) | -75.6% (active)
C#Cc1cccc(NC(=O)Nc2ccccc2NC(=O)CCl)c1 | 16.8% [8.25 µM] (inactive)
O=S(=O)(Cc1cccc2c(CS(=O)(=O)c3ccc(Cl)cc3)cccc12)c1ccc(Cl)cc1 | 93.5% (inactive)
C=C1CC[C@@]2(C#N)[C@H]3[C@H](CC[C@@H]2C)[C@@H](C)C[C@@H](CC(C)(C)C#N)[C@H]13 | 21.8% (inactive)
CC(C)NC(=O)N/C=C(\C#N)C(N)=O | 137% (inactive)
COc1cccc(-c2nc3sccn3c2-c2ccnc(NCCNC(=O)Nc3cccc(C(F)(F)F)c3)n2)c1 | 62.8% (inactive)
CC(=S)Nc1ccccc1 | 103% (inactive)
O=C(CNc1nc2ccccc2s1)Nc1ccc(-c2nc3ccccc3s2)cc1 | 99.1% (inactive)
Cc1nc2sc(C(=O)Nc3ccccc3Cl)c(N)c2cc1C(C)O (stereo unspecified) | 58.8% (inactive)
NC1=C(Cl)C(=O)c2ccc(S(N)(=O)=O)cc2C1=O | 3.12% (active)
COc1cccc(-c2nn(-c3ccccc3)cc2-c2ccnc(NCCCNS(=O)(=O)c3ccccc3)c2)c1 | 16% (inactive)
CCn1c(SCC(=O)Nc2cc(C(F)(F)F)ccc2Cl)nc2ccccc2c1=O | 19.3% (inactive)
CCOc1ccc(N2C(=O)CCSC2=S)cc1 | 99.7% (inactive)
